Reference: publication PMC5540273 (PLoS ONE, 2017)

The compounds below were run on T1, RSK2(Kin.Dom.1-N-terminal). Conditions: concentration: 1 μM, replicates: in singlicate; n = 1.
T1 construct: gene RPS6KA3
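Also: KINOMEscan kinase panel screen.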

Point of comparison: `CC(=O)c1c(C)c2cnc(Nc3ccc(N4CCNCC4)cn3)nc2n(C2CCCC2)c1=O`, “%Inh” value 0%. Against it:
- O=C(Nc1n[nH]c2nc(-c3ccco3)c(Br)cc12)C1CCN(Cc2ccccc2)C1.O=C(O)[C@H](O)[C@@H](O)C(=O)O (stereo not shown) [SB-742034] — higher, 35%
- Cn1cnc2c(N)ncnc21 [SKF-97623] — the same, 0%
- COc1ccc(Nc2nccc(-c3ccc(NC(=O)c4cc5cc(F)ccc5[nH]4)cc3)n2)cc1 [GSK1229496] — the same, 0%
- CNC(=O)c1ccc(C)c(-n2c(C)cc(OCc3ccc(F)cc3F)c(Br)c2=O)c1 — the same, 0%
- Nc1nccc(-c2c(-c3ccc(F)cc3)ncn2C2CCN(Cc3ccccc3)CC2)n1 [SB-219980] — higher, 41%
- Cc1ccc(NC(=O)Nc2ccccc2)cc1-c1ccc(C(=O)Nc2ccncc2)cc1 [GSK1398471] — the same, 0%
- Fc1ccc(-c2nc[nH]c2-c2ccncc2)cc1 [SB-217360] — higher, 34%
- CC(C)c1cc(-c2ccc3c(N)n[nH]c3c2)nc(N)n1 [GSK2250882] — higher, 18%
- Fc1ccc(-c2nc3n(c2-c2ccncc2)CCS3)cc1 [GI98581] — higher, 1%
- CCc1ccc(-c2ccc3c(c2)-c2n[nH]cc2S(=O)(=O)N3C)cc1 — higher, 7%
- COc1ccc(CSc2nnc(-c3ccc4c(c3)CCO4)o2)cc1 — the same, 0%
- CSc1ccc(-c2nc3n(c2-c2ccncc2)CCC3)cc1 [SKF-105561] — the same, 0%
- COc1cccc(NC(=O)Nc2ccc(C)c(-c3ccc(C(=O)Nc4ccncc4)cc3)c2)c1 [GSK1398474] — the same, 0%
- O=c1cc(N2CCOCC2)nc2n(Cc3cccc(Cl)c3Cl)c3ccccc3n12 [GSK2299009] — higher, 19%
- COC(=O)c1cccc(NC(=O)NC2CCN(c3ccnc(Nc4ccc(F)cc4)n3)C2)c1 (stereo not shown) [GSK1379725] — higher, 5%
- O=C(Nc1n[nH]c2nc(-c3cccs3)c(Br)cc12)C1CC1 [SB-735297] — higher, 22%
- CN1c2ccc(-c3ccc(C(N)=O)cc3)cc2-c2[nH]ncc2S1(=O)=O — higher, 17%
- CNc1cc(-c2ccc3c(N)n[nH]c3c2)nc(N)n1 [GSK2224810] — higher, 14%
- Cn1cncc1C(=O)NC1CCN(c2ccnc(Nc3ccc(F)cc3)n2)C1 (stereo not shown) [GSK1379717] — higher, 5%
- Cn1cncc1-c1cc2c(Nc3ccc(OCc4ccccc4)cc3)ncnc2cn1 [GW281179] — the same, 0%
- COc1ccc(-c2coc3ccc(-c4nnc(C)o4)cc23)cc1 — the same, 0%
- Cc1ccc(NC(=O)Nc2ccc(Cl)cc2)cc1-c1ccc(C(=O)Nc2ccncc2)cc1 [GSK1398472] — higher, 2%
- CC(=O)c1c(C)c2cnc(Nc3ccn(C)n3)nc2n(C2CCCC2)c1=O — the same, 0%
- COc1ccc(Nc2nccc(N3CCC(NC(=O)c4cc5ccccc5s4)C3)n2)cc1 (stereo not shown) [GSK1379738] — higher, 10%
- Cc1nccc(-c2c(-c3ccc(F)cc3)ncn2CCCN2CCOCC2)n1.Cl [SB-282975] — higher, 29%
- CC[C@@H]1CO[C@H](C(=O)Nc2ccccc2)CN1c1cc(-c2ccc3c(N)n[nH]c3c2)nc(NC)n1 [GSK2376236] — the same, 0%
- NS(=O)(=O)c1cccc(N/C=C2\C(=O)Nc3ccc(S(=O)(=O)Cc4c(Cl)cccc4Cl)cc32)c1 [GSK398099] — higher, 6%
- Nc1cccc(-c2ccc3c(N)n[nH]c3c2)n1 [GSK2192730] — higher, 3%
- CCCCc1nn2ncccc2c1-c1ccnc(NC2CC2)n1 [GW684374] — higher, 26%
- CNc1nc(-c2ccc3c(N)n[nH]c3c2)cc(N2C[C@@H](C(=O)NC3CCCCC3)OC[C@H]2C)n1 [GSK2375584] — the same, 0%
- COc1cccc(C2=C(Nc3cc(Cl)c(O)c(Cl)c3)C(=O)NC2=O)c1 [SB-390767] — higher, 11%
- COc1ccc(CSc2nnc(-c3ccc4ncsc4c3)o2)cc1C(F)(F)F — the same, 0%
- Cc1c(Cn2c(C)c(C)n3c(=O)cc(N4CCOCC4)nc23)cccc1C(F)(F)F [GSK2328680] — the same, 0%
- CNc1nc(-c2ccc3c(N)n[nH]c3c2)cc(N2C[C@@H](C(=O)Nc3ccccc3)CC[C@H]2C)n1 [GSK2298859] — the same, 0%
- Cc1ccccc1-c1cc(-c2c[nH]nc2-c2ccccn2)ccn1 [GW680061] — higher, 10%
- COc1ccc(Nc2nccc(NCCNC(=O)Nc3cc(C)ccc3C)n2)cc1 [GSK1379899] — higher, 4%
